Data from the supplement of paper PMC10849652.
The full data set covers some 7,900 targets. This sample favours those with a hit. About 0.6% of all pairs of compound and target were hits.

Assays:
Assay in all cases: log2 fold change, soluble protein after heating vs DMSO (PISA); higher = thermal stabilisation; K562 cells, 10 uM, 30 min; active = over 0.2 and 3.5 SD of the protein, either way, in both replicates (recomputed)
erlotinib = compound: C#Cc1cccc(Nc2ncnc3cc(OCCOC)c(OCCOC)cc23)c1 [erlotinib]
Procedure, shortened: (§1)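 Soluble protein was defined as the supernatant after 21,000xg for 90 min. It came from K562 cells at 2×10^6 cells/mL given 10 μM compound for 30 min, heated in aliquots for 3 min across 48°C-58°C, pooled, and extracted in PBS with 0.5% NP-40 at 4°C, and was quantified by TMTpro 16plex LC-MS/MS with equalised channel sums. Thermal stability against control samples, from duplicates, is reported as log2 fold change.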

[1] = compound: C/C(=N\NC(=O)C1=CC(=CC=C1)S(=O)(=O)N2CCOCC2)/C3=C(C=CC(=C3)Cl)O
Procedure, shortened: as §1

[2] = compound: C1=CC(=C(C=C1Cl)C2=NC3=NC=CN=C3C(=N2)NC4=CC=NC=C4)F
Procedure, shortened: as §1

[3] = compound: C1=CC(=CC=C1C2=NC3=C(N2)C=C(C=C3)C(=O)N)OC4=CC=C(C=C4)Cl
Procedure, shortened: as §1

[4] = compound: C1=CC2=C(C=CC(=C2)/C=C\3/C(=O)NC(=NCC4=CC=CS4)S3)N=C1
Procedure, shortened: as §1

[5] = compound: C1=CC2=NC=CN=C2C=C1/C=C/3\C(=O)NC(=O)S3
Procedure, shortened: as §1

[6] = compound: C1=CC=C(C=C1)C2=NC(=C(N2)C3=CC=NC=C3)C4=CC(=C(C=C4)Cl)O
Procedure, shortened: as §1

[7] = compound: C1=CC=C2C(=C1)C3=NNC4=CC=CC(=C43)C2=O
Procedure, shortened: as §1

[8] = compound: C1CCN(C1)C(=O)NC2=CC=CC(=C2)NC3=NC=C(C(=N3)NCCC4=CN=CN4)Br
Procedure, shortened: as §1

[9] = compound: C1CN(CCC1(CC2=CC=C(C=C2)Cl)N)C3=NC=NC4=C3C=CN4
Procedure, shortened: as §1

Measured: log2 fold change

PSMB6 (UniProt P28072)
inactive: erlotinib -0.067 | [1] -0.079 | [2] -0.024 | [3] -0.001 | [4] -0.068 | [5] -0.006 | [6] -0.046 | [7] -0.012 | [8] 0.011 | [9] 0.042

PRKCD (UniProt Q05655)
inactive: erlotinib -0.01 | [1] 0.004 | [2] 0.028 | [3] 0.065 | [4] 0.016 | [5] 0.044 | [6] -0.006 | [7] -0.008 | [8] 0.009 | [9] -0.001

PLCL1 (UniProt Q15111)
inactive: erlotinib 0.136 | [1] -0.122 | [2] 0.117 | [3] 0.095 | [4] -0.042 | [5] 0.007 | [6] 0.098 | [7] 0.051 | [8] 0 | [9] -0.376

QRSL1 (UniProt Q9H0R6)
inactive: erlotinib 0.024 | [1] 0.052 | [2] 0.118 | [3] -0.002 | [4] 0.06 | [5] -0.023 | [6] 0.071 | [7] -0.032 | [8] 0.017 | [9] -0.116

POLR2E (UniProt P19388)
inactive: erlotinib 0.022 | [1] 0.021 | [2] 0.038 | [3] 0.057 | [4] -0.054 | [5] 0.007 | [6] 0.013 | [7] -0.02 | [8] -0.01 | [9] 0.011

PTPN23 (UniProt Q9H3S7)
inactive: erlotinib 0.092 | [1] 0.158 | [2] -0.007 | [3] -0.048 | [4] 0.041 | [5] 0.018 | [6] 0 | [7] 0.006 | [8] -0.048 | [9] -0.029

PXK (UniProt Q7Z7A4)
active: [6] 0.251
inactive: erlotinib 0.062 | [1] 0.019 | [2] -0.006 | [3] 0.022 | [4] 0.074 | [5] 0.018 | [7] 0.019 | [8] 0.014 | [9] 0.004

PRKD2 isoform 3 (UniProt Q9BZL6)
inactive: erlotinib 0.04 | [1] 0.214 | [2] 0.022 | [3] 0.055 | [4] 0.003 | [5] 0.004 | [6] -0.126 | [7] -0.347 | [8] -0.04 | [9] -0.075

PPP4R3B (UniProt Q5MIZ7)
Sequence of UniProt Q5MIZ7 (Q5MIZ7 whole entry, looked up): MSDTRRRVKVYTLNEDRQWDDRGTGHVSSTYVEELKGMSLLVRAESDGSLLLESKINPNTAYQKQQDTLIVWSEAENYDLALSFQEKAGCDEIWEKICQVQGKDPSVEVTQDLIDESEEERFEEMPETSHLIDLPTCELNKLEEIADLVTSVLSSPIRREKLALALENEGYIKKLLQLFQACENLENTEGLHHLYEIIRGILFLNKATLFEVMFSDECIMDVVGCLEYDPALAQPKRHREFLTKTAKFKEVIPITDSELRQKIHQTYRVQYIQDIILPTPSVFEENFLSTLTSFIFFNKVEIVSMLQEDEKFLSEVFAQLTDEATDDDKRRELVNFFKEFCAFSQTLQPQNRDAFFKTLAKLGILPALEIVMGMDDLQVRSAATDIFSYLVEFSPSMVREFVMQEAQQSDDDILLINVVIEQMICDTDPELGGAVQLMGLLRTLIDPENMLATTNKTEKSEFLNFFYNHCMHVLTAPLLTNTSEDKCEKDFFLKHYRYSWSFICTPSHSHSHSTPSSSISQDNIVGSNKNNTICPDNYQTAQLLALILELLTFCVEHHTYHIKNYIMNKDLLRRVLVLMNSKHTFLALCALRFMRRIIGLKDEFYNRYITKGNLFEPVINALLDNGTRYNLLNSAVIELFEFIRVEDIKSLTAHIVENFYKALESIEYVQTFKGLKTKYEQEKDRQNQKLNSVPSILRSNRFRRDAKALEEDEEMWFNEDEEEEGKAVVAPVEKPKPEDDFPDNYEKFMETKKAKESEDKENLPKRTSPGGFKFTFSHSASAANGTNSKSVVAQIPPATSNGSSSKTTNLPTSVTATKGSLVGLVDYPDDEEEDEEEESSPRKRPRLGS
inactive: erlotinib 0.022 | [1] 0.023 | [2] 0.013 | [3] -0.023 | [4] 0.083 | [5] 0.028 | [6] -0.023 | [7] -0.019 | [8] -0.003 | [9] -0.027

POLD1 (UniProt P28340)
Sequence of UniProt P28340 (P28340 whole entry, looked up): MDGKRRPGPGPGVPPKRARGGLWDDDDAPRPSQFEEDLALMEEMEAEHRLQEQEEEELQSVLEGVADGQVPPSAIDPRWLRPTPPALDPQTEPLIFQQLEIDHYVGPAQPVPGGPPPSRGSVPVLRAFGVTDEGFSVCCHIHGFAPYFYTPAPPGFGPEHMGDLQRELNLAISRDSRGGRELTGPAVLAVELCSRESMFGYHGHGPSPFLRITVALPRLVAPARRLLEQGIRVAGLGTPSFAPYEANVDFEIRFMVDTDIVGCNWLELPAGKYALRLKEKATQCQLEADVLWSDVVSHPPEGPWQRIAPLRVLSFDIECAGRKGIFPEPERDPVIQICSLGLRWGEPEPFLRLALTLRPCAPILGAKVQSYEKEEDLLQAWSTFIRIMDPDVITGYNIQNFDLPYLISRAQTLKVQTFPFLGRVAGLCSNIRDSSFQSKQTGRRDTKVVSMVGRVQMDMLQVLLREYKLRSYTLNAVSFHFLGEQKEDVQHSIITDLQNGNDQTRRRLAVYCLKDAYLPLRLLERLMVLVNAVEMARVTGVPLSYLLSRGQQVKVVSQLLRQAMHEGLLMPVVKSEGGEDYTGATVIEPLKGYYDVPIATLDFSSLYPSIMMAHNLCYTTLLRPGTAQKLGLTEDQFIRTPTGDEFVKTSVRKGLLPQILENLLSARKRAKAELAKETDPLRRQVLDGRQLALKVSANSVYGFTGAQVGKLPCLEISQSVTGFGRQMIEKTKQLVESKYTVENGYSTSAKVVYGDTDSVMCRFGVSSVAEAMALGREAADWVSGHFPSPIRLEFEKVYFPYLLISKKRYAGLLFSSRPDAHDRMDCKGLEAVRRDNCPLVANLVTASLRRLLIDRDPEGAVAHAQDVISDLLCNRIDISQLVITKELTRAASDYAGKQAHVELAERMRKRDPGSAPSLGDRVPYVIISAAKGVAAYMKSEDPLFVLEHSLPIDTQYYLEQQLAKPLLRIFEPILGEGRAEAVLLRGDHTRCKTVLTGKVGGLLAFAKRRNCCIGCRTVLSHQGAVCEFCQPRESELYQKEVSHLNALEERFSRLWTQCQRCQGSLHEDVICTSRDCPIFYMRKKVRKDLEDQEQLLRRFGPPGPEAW
inactive: erlotinib 0.063 | [1] 0.039 | [2] -0.009 | [3] -0.016 | [4] 0.023 | [5] -0.024 | [6] 0.05 | [7] -0.058 | [8] -0.02 | [9] -0.022

PGGT1B (UniProt P53609)
inactive: erlotinib 0.024 | [1] 0.036 | [2] 0.114 | [3] 0.006 | [4] 0.049 | [5] -0.002 | [6] 0.021 | [7] -0.036 | [8] 0.054 | [9] 0.027

POLR2A (UniProt P24928)
inactive: erlotinib -0.018 | [1] -0.019 | [2] -0.008 | [3] 0.024 | [4] 0.013 | [5] 0.039 | [6] 0.019 | [7] 0.026 | [8] 0.111 | [9] -0.042

PLCB3 (UniProt Q01970)
Sequence of UniProt Q01970 (Q01970 whole entry, looked up): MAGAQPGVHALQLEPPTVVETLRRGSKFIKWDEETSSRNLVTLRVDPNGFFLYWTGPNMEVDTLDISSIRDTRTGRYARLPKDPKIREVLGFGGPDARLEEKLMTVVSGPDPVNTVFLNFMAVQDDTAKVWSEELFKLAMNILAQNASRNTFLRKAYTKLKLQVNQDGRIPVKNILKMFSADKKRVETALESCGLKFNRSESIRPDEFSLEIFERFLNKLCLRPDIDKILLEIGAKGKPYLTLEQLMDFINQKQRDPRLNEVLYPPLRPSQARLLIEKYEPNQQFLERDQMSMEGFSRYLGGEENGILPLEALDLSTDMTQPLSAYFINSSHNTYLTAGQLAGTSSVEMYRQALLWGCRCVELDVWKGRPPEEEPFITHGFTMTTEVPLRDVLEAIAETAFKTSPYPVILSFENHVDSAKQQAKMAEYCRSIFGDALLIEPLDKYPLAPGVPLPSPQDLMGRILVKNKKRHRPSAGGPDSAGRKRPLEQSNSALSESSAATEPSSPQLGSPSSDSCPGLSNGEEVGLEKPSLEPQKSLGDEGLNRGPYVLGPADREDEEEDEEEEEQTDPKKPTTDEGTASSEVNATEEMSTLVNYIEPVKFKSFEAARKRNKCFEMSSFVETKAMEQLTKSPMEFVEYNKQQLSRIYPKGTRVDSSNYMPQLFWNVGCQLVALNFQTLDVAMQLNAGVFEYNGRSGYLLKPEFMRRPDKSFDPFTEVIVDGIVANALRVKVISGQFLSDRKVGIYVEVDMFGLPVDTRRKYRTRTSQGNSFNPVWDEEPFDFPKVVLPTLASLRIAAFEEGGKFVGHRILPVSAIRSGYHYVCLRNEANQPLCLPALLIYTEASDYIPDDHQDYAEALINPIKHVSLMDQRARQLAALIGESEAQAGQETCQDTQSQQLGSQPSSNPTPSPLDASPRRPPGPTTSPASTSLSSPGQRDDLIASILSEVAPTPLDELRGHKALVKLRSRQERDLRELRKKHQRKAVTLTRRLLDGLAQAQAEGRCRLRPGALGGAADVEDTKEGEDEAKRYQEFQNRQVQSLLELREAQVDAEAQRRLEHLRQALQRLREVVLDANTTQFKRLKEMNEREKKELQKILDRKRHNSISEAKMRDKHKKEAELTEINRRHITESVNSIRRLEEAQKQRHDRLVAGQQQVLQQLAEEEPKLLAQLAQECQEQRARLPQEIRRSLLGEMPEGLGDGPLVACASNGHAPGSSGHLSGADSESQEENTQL
inactive: erlotinib -0.004 | [1] 0.028 | [2] 0.005 | [3] 0.023 | [4] 0.054 | [5] 0.016 | [6] -0.011 | [7] 0.034 | [8] -0.057 | [9] -0.07

PPP6R1 (UniProt Q9UPN7)
inactive: erlotinib -0.022 | [1] -0.017 | [2] 0.013 | [3] -0.004 | [4] 0.025 | [5] 0.012 | [6] -0.022 | [7] -0.039 | [8] -0.014 | [9] 0.033

POLR3D (UniProt P05423)
inactive: erlotinib 0.068 | [2] -0.087 | [3] -0.031 | [5] -0.022 | [6] 0.076 | [7] -0.004 | [8] -0.005 | [9] 0.372
active: [1] -0.665 | [4] -0.733

PTTG1 (UniProt O95997)
inactive: erlotinib -0.024 | [1] 0.094 | [2] -0.024 | [3] 0.029 | [4] -0.043 | [5] -0.005 | [6] -0.205 | [7] -0.045 | [8] -0.024 | [9] -0.093

PTGR2 (UniProt Q8N8N7)
inactive: erlotinib -0.015 | [1] -0.027 | [2] 0.016 | [3] -0.023 | [4] 0.365 | [5] -0.01 | [6] 0.062 | [7] 0.056 | [8] -0.023 | [9] 0.131

PML (UniProt P29590)
inactive: erlotinib 0.045 | [1] -0.073 | [2] 0.015 | [3] -0.022 | [4] -0.043 | [5] 0.071 | [6] 0.033 | [7] 0.007 | [8] 0.002 | [9] -0.005

PSMD5 (UniProt Q16401)
inactive: erlotinib -0.015 | [1] 0.038 | [2] 0.063 | [3] -0.007 | [4] 0 | [5] 0.027 | [6] -0.001 | [7] -0.012 | [8] 0.014 | [9] -0.004

PSME4 (UniProt Q14997)
inactive: erlotinib -0.011 | [1] 0.017 | [2] -0.028 | [3] 0.065 | [4] 0.055 | [5] 0.022 | [6] -0.007 | [7] 0.027 | [8] 0.008 | [9] 0.014

PEX11B (UniProt O96011)
Sequence of UniProt O96011 (O96011 whole entry, looked up, change not shown): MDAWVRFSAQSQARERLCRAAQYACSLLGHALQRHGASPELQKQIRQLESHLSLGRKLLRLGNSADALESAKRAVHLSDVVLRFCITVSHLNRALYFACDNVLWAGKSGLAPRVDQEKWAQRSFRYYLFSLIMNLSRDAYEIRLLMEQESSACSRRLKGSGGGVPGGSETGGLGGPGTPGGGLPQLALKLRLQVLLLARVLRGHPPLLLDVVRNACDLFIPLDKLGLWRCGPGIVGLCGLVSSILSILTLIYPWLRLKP
inactive: erlotinib 0.016 | [1] 0.058 | [2] 0.162 | [3] -0.001 | [4] 0.056 | [5] 0.087 | [6] 0.142 | [7] -0.012 | [8] -0.097 | [9] 0.041

PBK (UniProt Q96KB5)
inactive: erlotinib 0.103 | [1] 0.117 | [2] -0.054 | [3] -0.037 | [4] 0.083 | [5] 0.028 | [6] 0.067 | [7] 0.016 | [8] -0.052 | [9] -0.105

PTMA (UniProt P06454)
inactive: erlotinib 0.06 | [1] 0.159 | [2] 0.192 | [3] 0.005 | [4] -0.136 | [5] 0.006 | [6] 0.197 | [7] 0.189 | [8] -0.148 | [9] 0.151

PRMT7 (UniProt Q9NVM4)
Sequence of UniProt Q9NVM4 (Q9NVM4 whole entry, looked up): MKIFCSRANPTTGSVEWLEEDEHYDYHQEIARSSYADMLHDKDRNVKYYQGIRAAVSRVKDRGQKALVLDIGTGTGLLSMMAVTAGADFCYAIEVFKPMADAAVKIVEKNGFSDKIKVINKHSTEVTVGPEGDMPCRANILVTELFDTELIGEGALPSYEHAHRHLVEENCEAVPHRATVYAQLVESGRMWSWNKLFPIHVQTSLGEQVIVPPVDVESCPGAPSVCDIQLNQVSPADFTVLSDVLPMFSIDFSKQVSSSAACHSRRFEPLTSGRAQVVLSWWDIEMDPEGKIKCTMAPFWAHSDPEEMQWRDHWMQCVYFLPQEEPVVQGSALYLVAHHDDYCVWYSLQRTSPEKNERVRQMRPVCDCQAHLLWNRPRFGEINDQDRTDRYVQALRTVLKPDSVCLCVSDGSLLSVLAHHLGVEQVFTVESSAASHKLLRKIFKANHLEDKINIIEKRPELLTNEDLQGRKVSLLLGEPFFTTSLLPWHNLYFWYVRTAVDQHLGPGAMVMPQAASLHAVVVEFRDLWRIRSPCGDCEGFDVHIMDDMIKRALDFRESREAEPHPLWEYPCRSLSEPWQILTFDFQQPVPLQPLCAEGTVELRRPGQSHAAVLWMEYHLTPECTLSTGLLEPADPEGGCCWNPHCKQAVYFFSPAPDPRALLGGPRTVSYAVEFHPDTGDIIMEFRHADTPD
inactive: erlotinib 0.093 | [1] 0.132 | [2] 0.064 | [3] -0.017 | [4] 0.142 | [5] 0.018 | [6] -0.109 | [7] -0.039 | [8] 0.031 | [9] -0.031

PDIK1L (UniProt Q8N165)
inactive: erlotinib -0.075 | [1] 0.083 | [2] -0.031 | [3] -0.052 | [4] 0.034 | [5] 0.115 | [6] -0.034 | [7] 0.197 | [8] 0.023 | [9] -0.007

PRKCG (UniProt P05129)
inactive: erlotinib -0.04 | [1] 0.058 | [2] 0.052 | [3] 0.04 | [4] 0.144 | [5] -0.033 | [6] 0.074 | [7] 0.023 | [8] -0.052 | [9] -0.138

PDE2A (UniProt O00408)
Sequence of UniProt O00408 (O00408 whole entry, looked up): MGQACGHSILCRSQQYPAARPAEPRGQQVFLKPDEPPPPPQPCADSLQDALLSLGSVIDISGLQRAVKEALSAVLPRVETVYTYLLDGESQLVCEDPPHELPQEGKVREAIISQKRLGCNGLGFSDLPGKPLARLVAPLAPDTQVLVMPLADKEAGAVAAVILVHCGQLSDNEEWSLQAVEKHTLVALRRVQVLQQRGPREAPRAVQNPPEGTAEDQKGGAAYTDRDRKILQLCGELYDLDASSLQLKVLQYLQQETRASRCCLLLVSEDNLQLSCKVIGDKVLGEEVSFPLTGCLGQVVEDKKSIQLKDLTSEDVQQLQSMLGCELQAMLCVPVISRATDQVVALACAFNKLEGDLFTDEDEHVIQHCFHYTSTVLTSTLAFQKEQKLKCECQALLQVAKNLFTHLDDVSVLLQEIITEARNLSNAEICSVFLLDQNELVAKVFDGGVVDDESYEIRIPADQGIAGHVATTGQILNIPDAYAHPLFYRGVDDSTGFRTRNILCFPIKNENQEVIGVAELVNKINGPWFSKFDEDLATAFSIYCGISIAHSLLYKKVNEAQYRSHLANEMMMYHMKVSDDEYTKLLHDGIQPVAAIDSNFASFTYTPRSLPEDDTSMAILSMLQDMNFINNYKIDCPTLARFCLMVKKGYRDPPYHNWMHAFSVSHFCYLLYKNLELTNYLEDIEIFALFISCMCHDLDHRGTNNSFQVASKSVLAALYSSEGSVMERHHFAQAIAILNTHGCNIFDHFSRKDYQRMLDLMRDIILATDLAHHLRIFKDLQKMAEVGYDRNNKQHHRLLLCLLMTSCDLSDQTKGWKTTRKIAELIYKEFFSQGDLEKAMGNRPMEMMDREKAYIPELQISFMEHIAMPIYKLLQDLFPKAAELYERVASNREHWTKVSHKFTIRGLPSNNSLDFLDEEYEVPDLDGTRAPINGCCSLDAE
inactive: erlotinib -0.055 | [2] -0.011 | [3] -0.034 | [4] 0.161 | [5] -0.099 | [6] 0.137 | [7] 0.113 | [8] -0.077 | [9] 0.184
active: [1] -0.521

POLR2M (UniProt P0CAP2)
inactive: erlotinib -0.042 | [1] -0.033 | [2] -0.054 | [3] 0.004 | [4] 0.05 | [5] 0.055 | [6] 0.041 | [7] -0.009 | [8] 0.017 | [9] -0.024

PAK4 (UniProt O96013)
inactive: erlotinib 0.155 | [1] -0.066 | [2] 0.017 | [3] -0.04 | [4] 0.015 | [5] 0.048 | [6] -0.068 | [7] -0.013 | [8] 0.062 | [9] -0.03

PSMD2 (UniProt Q13200)
inactive: erlotinib -0.095 | [1] -0.095 | [2] -0.042 | [3] -0.001 | [4] -0.043 | [5] -0.024 | [6] 0.007 | [7] 0.016 | [8] 0.005 | [9] -0.021
